PubChem BioAssay AID492949 (National Center for Advancing Translational Sciences (NCATS), 2010)
Inconclusive results are not listed. Where a call stands in place of a potency, no number is given. The source made the active and inactive calls. Calls follow the shape of the dose curve; as a rule, active = well fitted activation curve with a large enough effect; inconclusive = small, poorly fitted or top-dose-only effect; inactive = no such curve, though single readings can be large or run the other way.

Target: Relaxin receptor 1 (Homo sapiens) (UniProt Q9HBX9)
Sequence (Q9HBX9 whole entry, looked up): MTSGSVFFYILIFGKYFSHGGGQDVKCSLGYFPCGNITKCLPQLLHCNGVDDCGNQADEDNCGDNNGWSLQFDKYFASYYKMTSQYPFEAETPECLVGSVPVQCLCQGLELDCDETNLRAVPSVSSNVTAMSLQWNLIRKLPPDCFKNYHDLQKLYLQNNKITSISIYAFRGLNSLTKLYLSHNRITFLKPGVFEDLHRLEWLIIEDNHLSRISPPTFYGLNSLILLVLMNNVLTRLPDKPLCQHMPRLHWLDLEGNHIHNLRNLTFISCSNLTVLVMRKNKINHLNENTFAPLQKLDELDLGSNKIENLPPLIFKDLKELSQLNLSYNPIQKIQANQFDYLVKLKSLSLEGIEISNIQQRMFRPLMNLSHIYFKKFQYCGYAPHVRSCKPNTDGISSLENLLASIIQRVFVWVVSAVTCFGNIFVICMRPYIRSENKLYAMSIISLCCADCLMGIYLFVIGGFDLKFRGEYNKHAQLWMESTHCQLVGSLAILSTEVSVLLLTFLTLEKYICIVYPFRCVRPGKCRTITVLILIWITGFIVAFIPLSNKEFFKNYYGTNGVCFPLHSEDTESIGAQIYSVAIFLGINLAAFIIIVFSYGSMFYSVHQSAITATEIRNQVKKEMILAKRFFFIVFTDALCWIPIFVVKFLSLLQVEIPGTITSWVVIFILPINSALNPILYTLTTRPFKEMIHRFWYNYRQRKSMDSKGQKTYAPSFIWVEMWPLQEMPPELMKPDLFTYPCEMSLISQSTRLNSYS
Test: qHTS Assay for Agonists of the Relaxin Receptor RXFP1: THP1 Hit Validation; also: nearly all actives have a fitted effect of over 60% in size
From the text: The relaxin hormone is involved in the variety of biological functions in normal tissues and diseases. The role of relaxin is well-established in female reproduction and parturition, mammary gland and endometrial development, maintenance of myometrial quiescence during pregnancy. Relaxin signaling through its G protein-coupled receptor (GPCR) RXFP1 results in ECM remodeling through regulation of collagen deposition, cell invasiveness, proliferation and overall tissue homeostasis. […] Recombinant human relaxin (rhRlx) is currently being tested in clinical trials as a protective agent in congestive heart failure, in treating severe preeclampsia, and as an anti-fibrotic agent in systemic sclerosis.
Upon relaxin binding RXFP1 activation leads to the activation of adenylate cyclase (AC) via Gs. cAMP will activate PKA, which phosphorylates many signaling proteins. Thus, detection of cAMP increase is an easy and reliable indication of relaxin receptor activation. […] RXFP1 activation was assayed by changes in cAMP levels as detected with a time-resolved fluorescence energy transfer (TR-FRET) cAMP detection kit. […]
This is a cell-based assay for cAMP second messenger response to screen for agonists of the RXFP1 receptor. […] The cells were lysed and the cAMP levels were measured with a TR-FRET cAMP kit. […] The EC50 values were determined from concentration-response data modeled with the standard Hill equation […]
Potency is read from the fitted curve at half-maximal effect.

Compound | Potency
O=c1[nH]c(O)c(N=Nc2ccc([N+](=O)[O-])cc2)c(=O)[nH]1 | 11 µM (active)
CCC(Oc1cc(Cl)ccc1Cl)C(=O)N1CCC2(CC1)OCCO2 (configuration not stated) | inactive
